IL-1B inflam inh – blocks inflammasome-driven IL-1 beta release; activity change, % at 57.5 µM; THP-1 LPS/ATP IL-1B secretion, AlphaLISA, 16 h; hits give low values; 4.7% of 360,000 active; in the data active means activity change below about -50%; inconclusive means mostly about -30% to -49%
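Secreted IL-1B measured by AlphaLISA bead assay after 16 h compound exposure of THP-1 cells; compounds (final up to 57.5 uM) added 1 h before LPS (250 ng/mL) and ATP (1.25 mM) stimulation; lower signal means less secretion.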
Giardia kill – kills Giardia lamblia; AID 540267; activity change, % at 7.66 µM, hits read low; 0.15% of 340,000 active; Giardia lamblia trophozoite viability; in the data active means activity change below about -80%; inconclusive means between about -30% and that limit;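 further: parasites exposed to compound for two days anaerobically before the ATP read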
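Trophozoites 100 cells/well + cpd; 48 hrs, 37 deg C, anaerobic. ATPLite 1-Step added, 15-30 min RT, luminescence read (ATP-based viability).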
DT40 TDP1 CPT – growth inhibition of DT40 Tdp1-/-;hTDP1 cells with camptothecin (screen for TDP1 inhibitors); chicken DT40 Tdp1-/-;hTDP1 cells + 20 nM CPT, ATP luminescence, 48 h; Potency, µM (highest dose often 46.2 µM), for inactives: top-dose activity change, negative = growth inhibition, hits mostly inhibitors; 12% of 420,000 active; further: potency means the concentration at half of the fitted maximal effect; nearly all actives have a fitted effect of over 55% in size
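Cell growth measured by CellTiter-Glo luminescence after a minimum 48 h, 37 C compound exposure with 20 nM CPT in Tdp1-knockout DT40 cells stably expressing hTDP1, seeded 400/well; qHTS titration format.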
TDP1 block – TDP1 (human) enzyme inhibition | Q9NUW8 | recombinant TDP1, AlphaScreen DNA substrate cleavage | Potency, µM (series often up to 130 µM), without a hit: at the highest dose activity change, negative = inhibition, usual class: inhibitors | 0.28% of 350,000 active; further: potency means the concentration at half of the fitted maximal effect; nearly all actives have a fitted effect of over 40% in size
Target sequence (Q9NUW8 whole entry, looked up): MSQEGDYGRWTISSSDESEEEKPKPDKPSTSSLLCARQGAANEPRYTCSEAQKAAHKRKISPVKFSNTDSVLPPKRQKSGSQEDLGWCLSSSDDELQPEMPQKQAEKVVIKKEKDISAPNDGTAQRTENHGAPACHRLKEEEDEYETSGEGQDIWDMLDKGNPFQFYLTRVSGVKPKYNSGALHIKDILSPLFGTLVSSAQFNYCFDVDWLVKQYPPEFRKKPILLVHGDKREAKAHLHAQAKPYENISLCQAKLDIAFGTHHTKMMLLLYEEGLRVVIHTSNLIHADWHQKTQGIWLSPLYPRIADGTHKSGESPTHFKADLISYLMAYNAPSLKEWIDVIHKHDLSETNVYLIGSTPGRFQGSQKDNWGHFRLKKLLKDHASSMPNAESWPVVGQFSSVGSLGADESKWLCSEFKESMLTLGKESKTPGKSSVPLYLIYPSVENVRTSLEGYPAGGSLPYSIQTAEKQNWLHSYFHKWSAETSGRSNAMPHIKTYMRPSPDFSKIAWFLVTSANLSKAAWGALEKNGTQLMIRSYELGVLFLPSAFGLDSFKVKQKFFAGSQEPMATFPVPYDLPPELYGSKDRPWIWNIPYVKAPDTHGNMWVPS
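Tdp1 1 nM final; 15 min RT w/ cpd; substrate 15 nM, 5 min; beads 10 ug/ml, 10 min; AlphaScreen read. Neg ctrl: no enzyme.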
ELG1 DNA repair – inhibitors of ELG1-dependent DNA repair in HEK293T cells; HEK293T ELG1-luciferase reporter, luminescence, 16 h; DNA damage induced by 5-fluorouridine; Potency, µM (series often up to 46.1 µM), for inactives: at the highest dose activity change, negative = inhibition, most hits filed as inhibitors; 2.3% of 330,000 active; further: potency means the concentration at half of the fitted maximal effect; nearly all actives have a fitted effect of over 55% in size
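Reporter activity after DNA damage by 5-fluorouridine is monitored. Compound-treated cells incubate 16 hr at 37 °C, then ONE-Glo is added for 30 min before luminescence reading.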
DT40 TDP1 no CPT – qHTS for Inhibitors of human tyrosyl-DNA phosphodiesterase 1 (TDP1): qHTS in cells in absence of CPT; DT40 Tdp1-/- hTDP1 cells, no CPT, ATP luminescence, 48 h; Potency, µM (top dose mostly 46.2 µM), for inactives: at the highest dose activity change, negative = growth inhibition, hits mostly inhibitors; 15% of 420,000 active; further: potency means the concentration at half of the fitted maximal effect; nearly all actives have a fitted effect of over 55% in size
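Growth of hTDP1-complemented DT40 Tdp1-knockout cells is measured by ATP luminescence after at least 48 hr compound exposure at 37 °C, with DMSO substituting for the 20 nM CPT used in the parallel screen.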
Starred values were filed as active, the others as inactive; ? = inconclusive; . = no result given. An excerpt weighted towards active compounds, which were near 19% of everything screened. Unless noted, the call rests on the fitted dose curve; in most records, active means well fitted curve in the direction sought with a large enough effect; inconclusive means small, poorly fitted or top-dose-only effect, or another doubt; inactive means no such curve, though single readings can be large; an effect the other way counts as inactive or inconclusive. On the % scale 0 is the no-effect control and ±100 the full control effect.

SMILES	IL-1B inflam inh	Giardia kill	DT40 TDP1 CPT	TDP1 block	ELG1 DNA repair	DT40 TDP1 no CPT
O=[N+]([O-])c1cc(/C=N/Nc2nc3ccccc3[nH]2)c(O)cc1O	61	12	4.6µM*	6%	?	4.6µM*
O=c1cnc2cnc(N3CCOCC3)nc2n1C[C@H]1CCCO1	.	.	-4%	.	.	-29%
CC1CCN(C(=O)CSc2ccc(-c3ccc(F)cc3)nn2)CC1	15	-15	-12%	0%	-5%	?
Cc1c(NC(=S)N/N=C/c2ccc(Br)cc2)c(=O)n(-c2ccccc2)n1C	-21	-6	?	9%	-2%	-25%
COc1cc2nc(N3CCCCC3)nc(NC3CCN(C)CC3)c2cc1OC	.	.	7.9µM*	.	.	7.9µM*
COc1cc(C)ccc1OCCCCOc1ccccc1C(C)=O	8	18	1.8µM*	0%	-8%	?
CCOC(=O)N1CCN(C(=O)CN(c2cccc(Cl)c2C)S(=O)(=O)c2ccc(C)cc2)CC1	.	.	21µM*	.	.	?
Cc1ccc(O)c(C(=O)c2cnn(C(=O)COc3ccc(Cl)cc3)c2)c1	9	3	-28%	3%	16µM*	-27%
O=C(/C=C/c1ccc(N2CCCCC2)c([N+](=O)[O-])c1)c1ccc(S(=O)(=O)N2CCCC2)cc1	6	8	9.2µM*	11%	?	9.2µM*
COc1ccc2c(c1)C(=O)[C@@H](OC(=O)Nc1cc(OC)c(OC)c(OC)c1)[C@H](c1ccc(OC)c(Br)c1)O2	.	.	.	11%	.	.
Cc1ccc(-c2nnc(Nc3ccc(CC(N)=O)cc3)c3ccccc23)cc1S(=O)(=O)NCCO	7	11	-5%	.	1%	12%
O=C1CN(C(=O)c2ccc(S(=O)(=O)N3CCCC3)cc2)C(c2ccc(F)cc2)c2cc(F)ccc2N1 (stereo unspecified)	.	.	?	3%	.	?
CCc1noc(C)c1C(=O)Nc1nc(-c2ccc(OC)cc2OC)cs1	12	9	?	.	?	16µM*
CCOC(=O)CCCN1C(=O)CCn2nc(-c3cn(C)c4ccccc34)cc21	.	.	?	8%	.	?
N#CC(C#N)=C1C=CC=CN1/C(=C\c1ccco1)C(=O)c1ccc(-c2ccccc2)cc1	-67*	-18	0.92µM*	4%	?	0.58µM*
O=C(CS(=O)Cc1ccco1)NC/C=C\COc1cc(CN2CCCCC2)ccn1 (stereo unspecified)	.	.	-16%	.	.	-19%
Cc1ccc(S(=O)(=O)Nc2ccc3c(c2)OCCO3)cc1C	-3	6	?	8%	?	18µM*
CC(C)[C@H]1COCCS(=O)(=O)N1Cc1ccccc1-c1cccc2c1oc1ccccc12	22	11	?	.	-9%	18µM*
CC(=O)Nc1ccc(CN2CCc3c([nH]c4ccccc34)C2c2ccccn2)cc1 (stereo unspecified)	-2	-9	?	4%	?	21µM*
CN(CC1CCCN(CCc2cccc(C(F)(F)F)c2)C1)C(=O)c1cc2ccccc2o1 (stereo unspecified)	-60*	5	?	.	-26%	13µM*
COc1ccc2nc(/N=C(\N)NC(=O)N3c4ccccc4Sc4ccccc43)nc(C)c2c1	4	3	13µM*	0%	-29%	16µM*
Cc1ccc(C(=O)N2c3ccccc3N=C(c3ccccc3)C2C(=O)NC(C)C)cc1 (stereo unspecified)	-1	.	-25%	.	.	?
COc1cc(OC)cc(-c2cc3ncccc3cn2)c1	0	6	?	-3%	?	?
CCCC(=O)N1CC(=O)Nc2ccc(C)cc2C1c1ccccc1 (stereo unspecified)	30	-10	5%	.	0%	-5%
CCCN1C/C(=C/c2cccc([N+](=O)[O-])c2)C(=O)/C(=C/c2cccc([N+](=O)[O-])c2)C1	-94*	-4	1µM*	2%	-24%	0.65µM*
Cc1ccc(CSc2nc(-c3ccc(C(C)(C)C)cc3)nc3cc(=O)[nH]n23)cc1	.	.	?	8%	.	?

Bioassay records deposited in PubChem BioAssay by National Center for Advancing Translational Sciences (NCATS).
